{"source": "PubChem BioAssay AID651719", "about": "(The Scripps Research Institute Molecular Screening Center, 2012)", "note": "The whole screen tested about 360,000 compounds, of which about 1,600 (0.44%) were called active. Many of the other results were omitted from the sample, so actives are more common in it than they were. Unmarked numbers belong to inactive results.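 Rule for the calls: active = inhibition above the screen-wide average plus 3 SD (cut at about 13% in these data); inactive = the rest.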"}
{"target": "Galanin receptor type 3 (Homo sapiens) (UniProt O60755)", "sequence (O60755 1-299 limits assumed)": "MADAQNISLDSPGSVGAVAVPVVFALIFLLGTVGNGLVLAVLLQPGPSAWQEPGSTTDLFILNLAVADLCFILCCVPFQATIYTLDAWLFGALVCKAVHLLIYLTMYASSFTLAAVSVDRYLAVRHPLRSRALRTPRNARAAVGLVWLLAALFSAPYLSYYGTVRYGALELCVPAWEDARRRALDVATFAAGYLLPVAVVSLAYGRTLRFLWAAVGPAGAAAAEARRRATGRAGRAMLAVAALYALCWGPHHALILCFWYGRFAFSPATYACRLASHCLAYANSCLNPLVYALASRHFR", "assay": "blockers of human galanin receptor 3 – cell-based, fluorescence readout, primary screen (AID 651719);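 note: forskolin and galanin both at EC90 stimulate the cells; cAMP rise reported by CNG channel membrane potential dye signal; 0% = forskolin plus galanin with DMSO and 100% = forskolin alone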", "conditions": "HEK293 GalR3-CNG cAMP membrane potential fluorescence; at 3 µM; active compounds read high; galR3 body fused to GalR1 C-terminus"}
{"smiles": "CCCCCCCCN1C(=O)[C@@H](CC(=O)N2CCN(C(=O)OCC)CC2)C[C@@]2(C(=O)OC)C1=C[C@H](C1CCCC1)O[C@@H]2C", "inhibition": "-3.33%"}
{"smiles": "CCCn1nc(C(=O)NNC(=O)CCOc2ccccc2OCC)c2ccccc2c1=O", "inhibition": "-2.63%"}
{"smiles": "CC(=O)c1c(C)[nH]c(C(=O)COC(=O)c2cccc(S(=O)(=O)N(C)c3ccccc3)c2)c1C", "inhibition": "78.8% (active)"}
{"smiles": "COCc1c(C(=O)N/N=C\\c2cccnc2)nnn1-c1nonc1N", "inhibition": "-5.53%"}
{"smiles": "COc1cccc(C(=O)OCC(=O)c2[nH]c(C)c(C(C)=O)c2C)c1", "inhibition": "-7.96%"}
{"smiles": "CN(CC(=O)Nc1ccc(Cl)c(C(F)(F)F)c1)C(=O)CCC(=O)c1ccccc1", "inhibition": "-4.03%"}
{"smiles": "CCOc1ccc(Br)cc1S(=O)(=O)N1CCC(C(=O)O)CC1", "inhibition": "-0.52%"}
{"smiles": "COc1cccc(CNC(=O)[C@H]2CCCN2C(=O)[C@H]2CCCN2C(=O)c2ccc(F)cc2)c1", "inhibition": "-5.33%"}
{"smiles": "COC(=O)c1c(-c2ccc(OC)cc2)c2c(c3c4ccccc4n(S(=O)(=O)c4ccc(C)cc4)c13)C(=O)N(C)C2", "inhibition": "-6.49%"}
{"smiles": "O=S1(=O)c2c(cccc2N2CCCC2)O[C@H](COCc2ccccc2)CN1C1CC1", "inhibition": "-3.31%"}
{"smiles": "O=C(CC(O)(C(F)(F)F)C(F)(F)F)Nc1ccc(Cl)c(Cl)c1", "inhibition": "58.6% (active)"}
{"smiles": "CCOC(=O)C1=C(C(=O)OCC)C2N(Cc3ccc(C#N)cc3)c3ccccc3[C@@]23C[C@@H](C(=O)OC)N(S(=O)(=O)c2ccc(F)cc2)C3=N1", "note": "(stereo partly drawn)", "inhibition": "-4.3%"}
{"smiles": "CC(=O)N1C[C@@H](CO)[C@@H](N(C)C(=O)C(C)(C)C)C[C@H]1c1ccccc1Br", "inhibition": "-3.56%"}
{"smiles": "COC(=O)C1=C(C(=O)OC)C2C=C(C(C)C)C1C(=O)C2(C)O", "note": "(stereo not drawn)", "inhibition": "-4.32%"}
{"smiles": "CC(=O)c1c(C)[nH]c(C(=O)COC(=O)c2cccs2)c1C", "inhibition": "-4.13%"}
{"smiles": "COc1ccc(C2C(C#N)=C(N)Oc3n[nH]c(C)c32)cc1CN1CCN(c2ccc(F)cc2)CC1", "note": "(stereo not drawn)", "inhibition": "-5.67%"}
{"smiles": "Cc1nc2ccccc2cc1OCc1ccc(F)cc1", "inhibition": "80% (active)"}
{"smiles": "COc1ccc(OC)c2c(N)c(C#N)c(C(F)(F)C(F)(F)F)nc12", "inhibition": "1.89%"}
{"smiles": "CN(Cc1cccnc1)C(=O)c1cc(COc2ccc3ncccc3c2)on1", "inhibition": "91.7% (active)"}
{"smiles": "COC(=O)[C@]12C[C@H](CC(=O)NCc3cccc(C(F)(F)F)c3)C(=O)N(Cc3ccc4c(c3)OCO4)C1=C[C@H](COCc1ccccc1)O[C@@H]2C", "inhibition": "-4.92%"}
{"smiles": "O=C(CC1C(=O)NCCN1CC(c1ccccc1)c1ccccc1)NCC1CCOCC1", "note": "(stereo not drawn)", "inhibition": "-1.82%"}
{"smiles": "O=C(CCc1ccccc1)Nc1nn[nH]n1", "inhibition": "-3.85%"}
{"smiles": "C#CCN([C@@H](C)C(=O)OCC)S(=O)(=O)c1ccc(Br)cc1F", "inhibition": "-6.91%"}
{"smiles": "Cc1cc(Br)cn2c(Cc3ccccc3C(F)(F)F)c(-c3ccc(C#N)cc3)nc12", "inhibition": "-0.22%"}
{"smiles": "CCOc1ccc(Br)cc1CSC(=N)N", "inhibition": "58.7% (active)"}
{"smiles": "OC[C@@H]1CN(Cc2ccc(-c3ccccc3)cc2)C[C@H](n2cnc3c(NC4CCCC4)ncnc32)O1", "inhibition": "27.1% (active)"}
{"smiles": "COc1cc2c(cc1OC)C(/C=C/c1ccco1)=NCC2", "inhibition": "-5.84%"}
{"smiles": "COC(=O)[C@]1(Cc2ccccc2)NC=C(C(=O)c2ccccc2)[C@@H]1c1cccc(OC)c1", "inhibition": "-6.78%"}
{"smiles": "COc1ccc(C2CC(=O)Nc3sc(=N)c4c(N)c(C#N)c(N)nc4c32)cc1OC", "note": "(stereo not drawn)", "inhibition": "64.7% (active)"}
{"smiles": "Nc1ncnc2c1ncn2[C@@H]1O[C@H](C(=O)N[C@@H](CCc2ccccc2)C(=O)NCC(=O)N2CCOCC2)[C@@H](O)[C@H]1O", "inhibition": "-4.93%"}
{"smiles": "CCOC(=O)Cn1c2c(n(-c3ccc(F)cc3)c1=O)C=C(c1ccccc1)[C@@H](C)C(C(=O)N(C)C1CCCCC1)=C2", "inhibition": "-7.9%"}
{"smiles": "CCCCCCCCN1C(=O)[C@@H](CC(=O)NCc2ccccc2)C[C@@]2(C(=O)OC)C1=C[C@H](C(C)(C)C)O[C@@H]2C", "inhibition": "-6.16%"}
{"smiles": "CCN(CC(=O)NCc1ccc(Cl)cc1)C(=O)c1c(C)noc1C", "inhibition": "-4.16%"}
{"smiles": "Cc1ccc2nc(CN(C)C(=O)[C@@H](Cc3ccccc3)NC(=O)[C@H]3O[C@@H](n4ccc(=O)[nH]c4=O)[C@H](O)[C@@H]3O)[nH]c2c1", "inhibition": "-7.44%"}
{"smiles": "COc1ccc(-c2ccccc2C2Cc3nnccc3CN2C(=O)Nc2ccccc2)cc1", "note": "(stereo not drawn)", "inhibition": "-8.69%"}
{"smiles": "N#CC1=C(N)Oc2n[nH]c(CSc3ccccc3)c2C12C(=O)Nc1ccccc12", "note": "(stereo not drawn)", "inhibition": "-2.39%"}
{"smiles": "N#Cc1cccc(C(=O)NCC2CCN(C(=O)C(=O)c3cc4ccccc4o3)CC2)c1", "inhibition": "-3.55%"}
{"smiles": "CN[C@H]1C[C@H]2c3[nH]c4c(-c5ccccc5)cccc4c3CCN2C(=O)[C@H]1[C@H](C)O", "inhibition": "-8.33%"}
{"smiles": "O=C(Nc1c(Cl)c(C2CC2)nn1-c1ccccc1)C(Cl)(Cl)Cl", "inhibition": "-6.45%"}
{"smiles": "Cn1cnc([N+](=O)[O-])c1Sc1ccccc1", "inhibition": "-2.26%"}
{"smiles": "Nc1nc2c(ncn2[C@@H]2O[C@H](C(=O)N[C@@H](Cc3ccccc3)C(=O)NCc3ccccc3)[C@@H](O)[C@H]2O)c(=O)[nH]1", "inhibition": "-5.49%"}
{"smiles": "C=CC[C@]12C[C@@]3(O[C@H](c4ccc(C(F)(F)F)cc4)N=C3C[C@H](c3ccc(OC)cc3)[C@H]1C)N(C1CCN(Cc3ccccc3)CC1)C2=O", "inhibition": "-4.57%"}
{"smiles": "CC(=O)c1ccc(NC(=O)N[C@@H](Cc2ccccc2)C(=O)O)cc1", "inhibition": "-4.01%"}
{"smiles": "CCOC(=O)N1CCN(C(=O)C[C@H]2C[C@@]3(C(=O)OC)C(=C[C@H](C4CCCC4)O[C@@H]3C)N(Cc3ccccc3)C2=O)CC1", "inhibition": "-2.22%"}
{"smiles": "COc1cc(C(=S)NC2CCCCC2)ccc1O", "inhibition": "-5.5%"}
{"smiles": "Cc1nnc(SCC(=O)NNC(=O)c2ccc(Cl)cc2)n1CC1CCCO1", "note": "(stereo not drawn)", "inhibition": "-3.6%"}
{"smiles": "COc1cc(NC(=O)CSc2ccc(-c3cccnc3)nn2)cc(OC)c1", "inhibition": "-2.54%"}
{"smiles": "CNC(=O)NC(=O)CSc1nnc(-c2ccc(F)cc2)n1CC1CCCO1", "note": "(stereo not drawn)", "inhibition": "29.6% (active)"}
{"smiles": "C=CCC1(CC=C)CCCN1C(=O)c1cc(COc2ccc(-n3cncn3)cc2)on1", "inhibition": "80.6% (active)"}
{"smiles": "O=C(NNC(=O)c1ccc(-n2cncn2)c([N+](=O)[O-])c1)c1ccccc1", "inhibition": "-6.89%"}
{"smiles": "COC(=O)C1=C(C)N(Cc2ccccc2C(F)(F)F)C(=NCc2ccc(OC)cc2)NC1c1cccc(C(F)(F)F)c1", "note": "(stereo not drawn)", "inhibition": "-3.7%"}
{"smiles": "COc1ccc(C(=O)NC2CCCc3c2cnn3-c2cccc(C)c2C)c(OC)n1", "note": "(stereo not drawn)", "inhibition": "4.34%"}
{"smiles": "c1coc(CNc2ncnc3ccccc23)c1", "inhibition": "82.2% (active)"}
{"smiles": "CC[C@H](NC(=O)[C@H](Cc1ccccc1)NC(=O)[C@H]1O[C@@H](n2cnc3c(=O)[nH]c(N)nc32)[C@H](O)[C@@H]1O)c1ccccc1", "inhibition": "-6.3%"}
{"smiles": "COC(=O)c1ccc(COC(=O)c2cnc(Cl)c(Cl)c2)cc1", "inhibition": "-9.03%"}
{"smiles": "O=C1[C@@H](c2ccccc2)[C@@H](c2ccccc2)N1c1ccccc1", "inhibition": "-1.03%"}
{"smiles": "Cn1c(CN2CCOCC2)nc2cc(NC(=O)c3ccc(Cl)cc3)ccc21", "inhibition": "74.6% (active)"}
{"smiles": "COC(=O)C1=C(C)N(Cc2ccc(C(F)(F)F)cc2)C(=NCc2ccc(C(F)(F)F)cc2)NC1c1cccc(Cl)c1", "note": "(stereo not drawn)", "inhibition": "-3.2%"}
{"smiles": "CC(C)(C)NCc1cc(Br)ccc1OC1CCCC1", "inhibition": "-9.54%"}
{"smiles": "COc1ccc(C2CC(c3cccs3)=Nc3ccccc3S2)cc1OC", "note": "(stereo not drawn)", "inhibition": "-5.75%"}
{"smiles": "COc1ccc(NC(=O)CSc2nc(N)c(-c3ccccc3)c(=O)[nH]2)cc1", "inhibition": "1.59%"}
{"smiles": "CCOC(=O)c1cc2n(c1C)-c1ccccc1C2=O", "inhibition": "15.1% (active)"}
{"smiles": "CCCC(=O)N1CCC1(C)C(=O)Nc1ccc(-n2cncn2)cc1", "note": "(stereo not drawn)", "inhibition": "-6.01%"}
{"smiles": "CCCc1nc2c([nH]1)C(c1cccnc1)C(C#N)=C(N)O2", "note": "(stereo not drawn)", "inhibition": "-0.27%"}
{"smiles": "COc1ccc(NC(=O)c2ccco2)cc1NC(=O)c1ccc(C#N)cc1F", "inhibition": "-2.95%"}
{"smiles": "CCCCNC(=O)c1ccccc1NC(=O)c1ccccc1N(C)S(C)(=O)=O", "inhibition": "-3.23%"}
{"smiles": "Cc1noc(C)c1NC(=O)Nc1ccc2c(c1)C(=O)N([C@H](C)CO)C[C@H](C)[C@H](CN(C)Cc1ccncc1)OCCCC[C@@H](C)O2", "inhibition": "-3.2%"}
{"smiles": "CC(CCc1ccccc1)NCC(O)c1cccc([N+](=O)[O-])c1", "note": "(stereo not drawn)", "inhibition": "26.9% (active)"}
{"smiles": "CN(CCc1cn[nH]c1)C(=O)CC1C(=O)NCCN1Cc1cccc(Oc2ccccc2)c1", "note": "(stereo not drawn)", "inhibition": "-7.77%"}
{"smiles": "CCn1c(-c2cc(OC)ccc2OC)csc1=Nc1c(C)n(C)n(-c2ccccc2)c1=O", "inhibition": "12.9% (active)"}
{"smiles": "CC(=O)OC(C)C[N+](C)(C)C", "note": "(stereo not drawn)", "inhibition": "32.6% (active)"}
{"smiles": "CC(=NNC(N)=O)c1ccc(Cl)c(-n2cccc2)c1", "inhibition": "-8.67%"}
{"smiles": "COC(=O)Cc1nnn2c1[C@H](C)[C@H](c1ccccc1Br)OCC2", "inhibition": "-3.41%"}
{"smiles": "O=C(O)Cn1c(Cc2ccccc2)nc2ccccc21", "inhibition": "-10.6%"}
{"smiles": "O=C(Nc1ccccc1Cl)/C(Cl)=C(\\Cl)S(=O)c1ccccc1", "note": "(stereo not drawn)", "inhibition": "16.2% (active)"}
{"smiles": "Cn1c(N)c(C(=O)COC(=O)c2ccc3ccccc3c2)c(=O)n(C)c1=O", "inhibition": "-4.21%"}
{"smiles": "O=C1COc2ccc(C(=O)COC(=O)c3ccccc3Cl)cc2N1", "inhibition": "-5.73%"}
{"smiles": "c1ccc(Cc2ccc(OCCn3ccnc3)cc2)cc1", "inhibition": "44.4% (active)"}
{"smiles": "COc1cccc(-c2cc(CNC(=O)[C@@H](Cc3ccccc3)NC(=O)[C@H]3O[C@@H](n4cnc(C(N)=O)n4)[C@H](O)[C@@H]3O)no2)c1", "inhibition": "-7.28%"}
{"smiles": "CC(C)(C)n1nc(C2CC2)c(Br)c1NC(=O)c1ccccc1F", "inhibition": "-6.97%"}
{"smiles": "Nc1ccn([C@@H]2O[C@H](C(=O)N[C@H]3CCCCNC3=O)[C@@H](O)[C@H]2O)c(=O)n1", "inhibition": "-3.96%"}
{"smiles": "O=C(CSc1ccc(-c2cccs2)nn1)Nc1ccccc1F", "inhibition": "-4.48%"}
{"smiles": "C[C@@H](CN1C2=NC[C@@H](Cc3ccccc3)N2C[C@H]1Cc1ccc(O)cc1)NC(=O)CCC1CCCCC1", "inhibition": "-7.8%"}
{"smiles": "O=C1COc2ccc(C(=O)COC(=O)CCOc3ccccc3)cc2N1", "inhibition": "-1.45%"}
{"smiles": "COc1cc(NC(=O)c2cc([N+](=O)[O-])ccc2Br)ccc1NC(=O)c1ccco1", "inhibition": "22.4% (active)"}
{"smiles": "COc1cc(Cl)c(C)cc1NC(=O)[C@@H]1CCCN1C(=O)c1cccs1", "inhibition": "14% (active)"}
{"smiles": "Cc1ccc(F)cc1NC(=O)CSCc1c(C)noc1C", "inhibition": "-4.98%"}
{"smiles": "O=C(C(=O)N1CCC(CNC(=O)c2cccnc2Cl)CC1)c1cccs1", "inhibition": "-2.12%"}
{"smiles": "COc1ccc(Cl)cc1NC(=O)[C@@H]1CCCN1C(=O)c1cccs1", "inhibition": "-4.08%"}
{"smiles": "COc1ccc(NS(=O)(=O)c2cc(NC(=O)c3ccc(S(=O)(=O)N(C)C)cc3)ccc2N2CCOCC2)cc1", "inhibition": "-5.13%"}
{"smiles": "CCCN1Cc2cccc(C(=O)Nc3ccc(S(=O)(=O)N4CCCCCC4)cc3)c2C1=O", "inhibition": "-8.35%"}
{"smiles": "Nc1ncnc2c1ncn2[C@@H]1O[C@H](C(=O)N[C@@H](CCc2ccccc2)C(=O)N2CCCN(Cc3cccs3)CC2)[C@@H](O)[C@H]1O", "inhibition": "-6.23%"}
{"smiles": "COC(=O)[C@]12C[C@H](CC(=O)N3CCN(C(=O)C4CC4)CC3)C(=O)N(Cc3ccc4c(c3)OCO4)C1=C[C@H](C(C)(C)C)O[C@@H]2C", "inhibition": "-5.6%"}
